Screening results: PubChem, The Scripps Research Institute Molecular Screening Center
Sampled rows, rich in hits. Any-hit rate of the full collection: about 2.9%.
pPAFAH inh = inhibitors of human plasma PAF acetylhydrolase (pPAFAH) | AID 463082 | hit rate 1.5% among 330,000 | recombinant pPAFAH, FP-rhodamine probe fluorescence polarization | inhibition, % at 3.39 µM;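 active = inhibition above the mean inhibition across the screen plus 3 SD, cut at about 25% in these data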;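 note: inhibitors block binding of the rhodamine activity-based probe so polarization drops; 0% = enzyme with DMSO and 100% = wells lacking pPAFAH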
PAFAH1B3 FP inh = PAFAH1B3 (human) inhibition; Q15102; hit rate 0.28% among 340,000; recombinant PAFAH1B3, FP-rhodamine probe, fluorescence polarization; inhibition, % at 3.39 µM;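 active = inhibition above the screen-wide average of all tested compounds plus 3 SD, cut at about 25% in these data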;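 note: 0% = enzyme with DMSO only and 100% = wells lacking PAFAH1B3 protein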
PAFAH1B2 inh = blocks human PAF acetylhydrolase 1b catalytic subunit 2 | P68402 | recombinant PAFAH1B2, FP-rhodamine activity probe, fluorescence polarization | inhibition, % at 3.39 µM | hit rate 1.2% among 340,000 | AID 492953;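 active = inhibition above the mean of all tested compounds plus 3 SD, cut at about 24% in these data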;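 note: 0% = enzyme with DMSO and 100% = wells lacking PAFAH1B2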
Target sequence (P68402 whole entry, looked up): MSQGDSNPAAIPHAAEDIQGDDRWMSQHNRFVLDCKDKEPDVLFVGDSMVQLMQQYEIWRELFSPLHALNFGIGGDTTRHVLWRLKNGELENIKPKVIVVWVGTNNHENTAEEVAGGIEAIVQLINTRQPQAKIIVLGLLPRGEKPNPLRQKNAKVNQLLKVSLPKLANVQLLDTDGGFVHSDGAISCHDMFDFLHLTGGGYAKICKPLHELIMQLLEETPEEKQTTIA
LYPLA1 inh = LYPLA1 (human) inhibition in PME1 counter-screen. O75608. recombinant LYPLA1, FP-Rh probe fluorescence polarization. inhibition, % at 5.9 µM. hit rate 0.16% among 320,000. AID 2174;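 active = inhibition above the mean of all tested compounds plus 3 SD, set per campaign, cut at about 14% in these data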;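 note: inhibitors block serine hydrolase probe labeling of LYPLA1 so polarization falls; 0% = enzyme with DMSO and 100% = wells lacking LYPLA1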
LYPLA2 counter = counter-screen for PME1 inhibitors: inhibitors of human LYPLA2; inhibition, % at 5.9 µM; recombinant LYPLA2, FP-Rh probe fluorescence polarization; hit rate 0.38% among 320,000; O95372;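 active = inhibition above the screen-wide mean plus 3 SD, limit set per campaign, cut at about 26% in these data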;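 note: 0% = LYPLA2 with DMSO and 100% = wells lacking LYPLA2 enzyme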
Target sequence (O95372 whole entry, looked up): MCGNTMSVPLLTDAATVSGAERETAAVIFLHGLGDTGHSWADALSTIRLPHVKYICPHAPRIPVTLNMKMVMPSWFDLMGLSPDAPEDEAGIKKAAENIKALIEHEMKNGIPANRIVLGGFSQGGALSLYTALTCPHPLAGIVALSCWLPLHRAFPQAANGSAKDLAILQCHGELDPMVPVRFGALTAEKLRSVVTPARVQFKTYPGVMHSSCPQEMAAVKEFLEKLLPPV
PAFAH2 inh = inhibitors of human PAFAH2; recombinant PAFAH2, FP-rhodamine activity probe, fluorescence polarization; hit rate 0.99% among 340,000; inhibition, % at 3.39 µM;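 active = inhibition above the mean over all tested compounds plus 3 SD, cut at about 30% in these data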;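 note: inhibitors block probe labeling of enzyme so polarization drops; 0% = enzyme with DMSO and 100% = wells lacking PAFAH2 protein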
* hit, by the source's call; · = no result shown.

SMILES	pPAFAH inh	PAFAH1B3 FP inh	PAFAH1B2 inh	LYPLA1 inh	LYPLA2 counter	PAFAH2 inh
O=c1[nH]c(=S)n(Cc2ccc(F)cc2)c(O)c1C=NCCCn1ccnc1	3	-2	30*	-5	-8	-16
O=C(c1ccc2c(c1)OCO2)N1CCC2(CC1)OCCO2	2	2	-2	-2	-6	1
O=C(N/N=C/c1c(O)n(Cc2ccco2)c(=O)[nH]c1=O)c1ccccc1O	30*	9	15	1	4	35*
NP(=O)(OCCCc1ccccc1)Oc1ccc(Cl)cc1 (stereo not given)	2	-1	95*	0	-2	12
O=C1CN=C(c2ccccc2)c2ccccc2N1Cc1ccc(C(F)(F)F)cc1	3	1	59*	1	2	4
CN1C(=O)NC(=O)/C(=C/c2ccc([N+](=O)[O-])s2)C1=O	25*	23	22	-2	-5	29
O=C(N/N=C/c1c(O)n(C2CCCCC2)c(=S)[nH]c1=O)c1ccccc1	12	19	5	-6	-16	6
COc1ccc2c(c1)/C(=C/c1cnc[nH]1)C(=O)N2	-7	8	-1	1	-4	11
O=C(Cc1ccc(N(CCCl)CCCl)cc1)NC(Cc1ccc(Cl)cc1)C(=O)O (stereo not given)	5	6	60*	-2	0	5
Cn1c(O)c(C(=Nc2ccccc2)SCc2ccc(Cl)cc2)c(=O)n(C)c1=O	4	5	26*	-2	0	12
COC(=O)c1ccccc1NC(=O)N1C[C@@H]2C[C@@H](C1)c1cccc(=O)n1C2	6	10	1	1	1	2
c1cnc(N2CCNCC2)nc1	4	9	0	3	2	8
COc1ccc2c(c1)[C@@]13CCC=C[C@H]1[C@@H](C2)NCC3	-1	6	2	1	2	-4
CCCCn1c(C)c(C(=O)OCC)c2c(CN3CCCC3)c(O)ccc21	27*	-7	-5	-2	-3	5
O=C(O)c1ccc2c(c1)C1C(Cl)C(Sc3ccccc3[N+](=O)[O-])CC1C(c1cccc([N+](=O)[O-])c1)N2 (stereo not given)	·	41*	24	·	·	52*
CC(C)CCOP(N)(=O)Oc1ccccc1Cl (stereo not given)	1	26*	85*	7	7	30
O=C(c1ccco1)c1cn(Cc2ccccc2)c2ccccc12	30*	-2	-5	-8	-4	3
CCCCn1c(=O)c(C(=O)NC(C)c2ccccc2)c(O)c2ccccc21 (stereo not given)	1	9	-2	-4	-3	-8
O=C(O)c1cccc2c1NC(c1cccc([N+](=O)[O-])c1)C1CC(Sc3ccccc3[N+](=O)[O-])C(Cl)C21 (stereo not given)	·	11	18	·	·	37*
Cc1c(C(=O)O)cc(-c2ccccc2)n1Cc1ccccc1	4	5	28*	-1	-5	1
Cc1ccc(Sc2ccc(C=C3C(=O)N(C)C(=O)N(C)C3=O)o2)cc1	8	-6	57*	-4	1	2
O=[N+]([O-])c1cccc(C2N3CCCN23)c1 (stereo not given)	-2	7	5	0	3	-8
O=C(N/N=C/c1c(O)n(Cc2ccc(F)cc2)c(=S)[nH]c1=O)c1ccncc1	16	-9	42*	-8	-18	-7
O=C(Cc1ccccc1)N1CCN(Cc2ccc(Cl)cc2)CC1	·	14	18	·	·	1
O=c1[nH]c(=S)n(Cc2ccc(F)cc2)c(O)c1/C=N/N1CCCCCC1	0	0	33*	-2	-4	-3
SMILES	pPAFAH inh	PAFAH1B3 FP inh	PAFAH1B2 inh	LYPLA1 inh	LYPLA2 counter	PAFAH2 inh
Cn1c(O)c(C(=N)COc2ccccc2)c(=O)n(C)c1=O	2	5	2	-3	2	-4
CCOC(=O)c1c(N)n(CCN2CCCCC2)c2nc3ccccc3nc12	-1	-6	2	-3	-3	8
CC(=O)NC(Cc1ccc(N(CCCl)CCCl)cc1)C(=O)O (stereo not given)	-2	5	7	3	7	4
COc1ccccc1N1CCN(Cc2ccc(Cl)cc2Cl)CC1	-1	9	-2	-1	4	1
Cn1cc(C(=O)OCC(=O)NC2CCCCC2)c2ccccc21	33*	3	5	-2	-8	72*
CCC(CC)N1CCN(Cc2nc3ccccc3c(=O)n2-c2ccc(F)cc2)CC1	7	20	4	1	5	1
O=C(N/N=C/c1c(O)n(C2CCCCC2)c(=S)[nH]c1=O)c1ccccc1O	32*	3	13	-2	0	13
NP(=O)(OCCCc1ccccc1)Oc1ccccc1Cl (stereo not given)	6	45*	92*	1	2	67*
COC(=O)C1=C(c2ccccc2OCc2ccccc2)C[C@@H]2CC[C@H]1N2C(=O)NCCc1ccc(F)cc1	6	14	4	-3	-5	0
CCC(=O)c1cn(Cc2ccccc2)c2ccccc12	2	14	9	1	7	-6
CCOc1ccc(N2C(=O)/C(=C\c3cccs3)C(=O)NC2=S)cc1	-1	·	·	-7	-14	·
Cc1cc(N(CCCl)CCCl)ccc1/C=N/N=C(\N)c1cnccn1	3	10	14	1	3	6
C[C@]12CC[C@H](O)CC1=CC[C@@H]1[C@@H]2CC[C@@]2(C)[C@H]1CC[C@]2(C)O	1	·	·	3	0	·
O=C(Cc1ccccc1)NC(Cc1ccc(Cl)cc1)C(=O)O (stereo not given)	0	5	38*	1	2	-4
O=C1NC(=O)C(CCc2ccncc2)(CCc2ccncc2)C(=O)N1C1CCCCC1	5	7	0	4	2	1
O=C(c1ccc(N2CCCCCC2)c([N+](=O)[O-])c1)N1CCC2(CC1)OCCO2	33*	9	4	-2	2	11
NCC(O)c1cc(O)c(O)cc1F (stereo not given)	27*	2	1	-4	0	4
CN[C@H]1C[C@H]2O[C@@](C)([C@H]1OC)n1c3ccccc3c3c4c(c5c6ccccc6n2c5c31)C(=O)NC4	40*	·	·	-19	-3	·
CC(C)Nc1ccc(Nc2ccccc2)cc1	22	7	5	2	11	7
C/C=C(\C)C(=O)OC1C(C)=C2C(C1OC(=O)CCCCC)C(C)(OC(C)=O)CC(OC(=O)CCC)C1(O)C2OC(=O)C1(C)O (stereo not given)	38*	·	·	-1	5	·
O=c1[nH]c(=O)n(Cc2ccc(F)cc2)c(O)c1C=NCCCn1ccnc1	7	2	5	0	1	5
CN(C)[C@@H]1C(=O)C(C(N)=O)=C(O)[C@@]2(O)C(=O)C3=C(O)c4c(O)cccc4[C@@](C)(O)[C@H]3C[C@@H]12	73*	·	·	-8	7	·
